# Most compounds without a hit are left out; they make up all but 11% or so of the library.
# PLK1 PBD block: PLK1 (human) polo-box domain binding inhibition; P53350; Plk1 PBD binding of FITC phosphopeptide, fluorescence polarization; Potency, µM, for inactives: max response, negative = inhibition, actives largely listed as inhibitors; hit rate 2.8% among 360,000; AID 720504; note: series mostly up to about 57 µM; % is set by controls: 0 for no effect and ±100 for the full control effect; nearly all actives have a fitted effect of over 65% in size
# BAZ2B block: inhibitors of human BAZ2B bromodomain | Q9UIF8 | AlphaScreen BAZ2B-H3K14Ac peptide displacement | Potency, µM (titrated, usually from 114 µM), inactives show at the top dose activity change, negative = inhibition, hits mostly inhibitors | hit rate 4.4% among 360,000; note: % is set by controls: 0 for no effect and ±100 for the full control effect; nearly all actives have a fitted effect of over 60% in size
#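 BAZ2B 50 nM plus b-H3(5-23)K14Ac 50 nM, PBS pH 7.4/0.01% Tween-20, 30 min RT; compound added (max 110 uM), 30 min RT; streptavidin donor/Ni-chelate acceptor beads 10 ug/mL final, 20 min dark; AlphaScreen read.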
# VDR inh: inhibitors of human vitamin D receptor. P11473. Potency, µM, inactives show max response, negative = inhibition, most hits filed as inhibitors. VDR-SRC2-3 peptide fluorescence polarization, 2 h. AID 504847. hit rate 0.93% among 400,000; note: % is set by controls: 0 for no effect and ±100 for the full control effect
#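 Signal is fluorescence polarization, reporting how far test compounds block the interaction of VDR with the SRC2-3 coregulator peptide after a 2 h room-temperature incubation.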
# HP1b chromo inh: blocks HP1-beta chromodomain binding to methylated histone tails | P83916 | AlphaScreen HP1-beta / biotin-H3K9me3 peptide binding | Potency, µM (highest dose often 114 µM), for the others: at the highest dose activity change, negative = inhibition, hits mostly inhibitors | hit rate 0.56% among 390,000; note: nearly all actives have a fitted effect of over 70% in size
#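 HP1-beta protein (50 nM final) preincubated 30 min at room temperature with biotinylated H3(1-18)K9me3 peptide (50 nM) in PBS pH 7.4, 0.01% Tween-20, then compound added for 30 min. AlphaScreen streptavidin donor/nickel chelate acceptor beads (10 ug/mL final), 30 min dark, luminescence read.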
# JMJD2A Tudor: inhibitors of human JMJD2A Tudor domain; O75164; hit rate 4.4% among 390,000; Potency, µM (highest dose often 114 µM), for inactives: at the top dose activity change, negative = inhibition, hits mostly inhibitors; AlphaScreen JMJD2A-Tudor / H3K4me3 peptide binding; note: % is set by controls: 0 for no effect and ±100 for the full control effect; nearly all actives have a fitted effect of over 50% in size
# Target sequence (O75164 whole entry, looked up, the tested form may be a part): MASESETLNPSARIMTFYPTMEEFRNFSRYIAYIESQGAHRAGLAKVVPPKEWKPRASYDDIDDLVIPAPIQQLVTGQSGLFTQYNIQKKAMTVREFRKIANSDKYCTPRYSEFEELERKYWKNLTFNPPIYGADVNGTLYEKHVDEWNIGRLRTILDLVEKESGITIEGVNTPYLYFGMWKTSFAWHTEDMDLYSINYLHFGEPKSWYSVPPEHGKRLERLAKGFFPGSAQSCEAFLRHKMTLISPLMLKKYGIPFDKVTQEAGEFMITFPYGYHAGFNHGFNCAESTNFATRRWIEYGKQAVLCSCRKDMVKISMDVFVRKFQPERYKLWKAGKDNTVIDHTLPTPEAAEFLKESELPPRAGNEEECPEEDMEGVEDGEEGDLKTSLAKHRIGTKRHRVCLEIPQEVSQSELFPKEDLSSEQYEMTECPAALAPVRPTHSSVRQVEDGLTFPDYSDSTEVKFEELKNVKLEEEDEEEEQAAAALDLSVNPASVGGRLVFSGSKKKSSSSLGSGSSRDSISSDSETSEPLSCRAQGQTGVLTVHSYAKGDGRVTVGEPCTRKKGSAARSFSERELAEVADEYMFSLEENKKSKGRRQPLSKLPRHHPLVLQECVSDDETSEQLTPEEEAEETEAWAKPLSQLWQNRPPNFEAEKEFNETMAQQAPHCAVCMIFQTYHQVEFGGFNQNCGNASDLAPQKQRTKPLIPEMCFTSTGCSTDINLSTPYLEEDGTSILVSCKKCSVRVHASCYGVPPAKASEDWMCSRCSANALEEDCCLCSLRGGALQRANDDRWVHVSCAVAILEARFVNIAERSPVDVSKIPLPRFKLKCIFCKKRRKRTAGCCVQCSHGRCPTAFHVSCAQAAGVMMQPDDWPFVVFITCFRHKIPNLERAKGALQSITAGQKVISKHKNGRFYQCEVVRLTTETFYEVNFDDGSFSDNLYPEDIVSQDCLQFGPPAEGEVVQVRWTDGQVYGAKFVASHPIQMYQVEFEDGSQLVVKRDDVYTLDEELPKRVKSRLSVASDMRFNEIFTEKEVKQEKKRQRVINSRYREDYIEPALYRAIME
# G9a inh: blocks human histone lysine methyltransferase G9a; Q96KQ7; G9a H3K9 monomethylation, AlphaScreen, 2 h; Potency, µM (highest dose often 102 µM), inactives show top-dose activity, negative = inhibition, most hits filed as inhibitors; hit rate 8.8% among 350,000; AID 504332; note: % is set by controls: 0 for no effect and ±100 for the full control effect; nearly all actives have a fitted effect of over 75% in size
#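 Enzyme 20 nM + cpd, 15 min RT; add b-H3K9 pep 500 nM / SAM 20 uM; 2 h RT; anti-H3K9me1 Ab 0.5 ug/mL + SA donor / anti-rabbit acceptor beads 20 ug/mL each, 10 min; AlphaScreen read.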
# * marks the source's active call; other numbers are inactive results; ? = inconclusive; . = no result shown; ! = not active in a repeat; [ ] = dose if it differs, or a comment. Calls come from the whole dose curve; as a rule, active = well fitted curve in the direction sought with a large enough effect; inconclusive = small, poorly fitted or top-dose-only effect, or another doubt; inactive = no such curve, though single readings can be large; an effect the other way counts as inactive or inconclusive. Potency is the fitted concentration of half-maximal effect.
SMILES,PLK1 PBD block,BAZ2B block,VDR inh,HP1b chromo inh,JMJD2A Tudor,G9a inh
O=C(c1ccc([N+](=O)[O-])cc1)N1CCSC1c1ccc(Br)cc1 (stereo unspecified),17µM*,?,-16%,16µM*,-12%[11.4 µM],?
Cc1ccc2nc3c(c(Nc4ccc(C)c(C)c4)c2c1)CCC3,.,32µM*,-10%,2%,?,-45%[59 µM]
O=C(O)COc1ccc(Br)cc1/C=N/O,-5%,?,5%,24%,-32%,56µM*
CCCOc1ccc(-c2nc(=S)[nH][nH]2)cc1,?,-8%,89µM*,-16%,?,.
COc1ccc([C@]23Cc4cc(OC)c(OC)cc4C(O2)c2c(c4ccccc4oc2=O)O3)cc1,.,10µM*,.,.,.,?
CC(=O)C1=CCC(c2cccc(Cl)c2)N(S(=O)(=O)c2ccc(C)cc2)C1 (stereo unspecified),-8%,.,.,.,.,.
COc1ccccc1C(=O)NCCC(=O)N1CCN(S(=O)(=O)c2ccccc2C(F)(F)F)CC1,-4%,3%,-21%,26%,-2%,-19%
COc1cc(OC)cc(C(=O)Nc2cccc(-c3cn4ccsc4n3)c2)c1,.,71µM*,0%,0%[57 µM],?,-24%[59 µM]
COc1cccc(Cn2c(=O)c(-c3cccs3)nc3cnc(N4CCOCC4)nc32)c1,.,.,-19%,.,.,2%[0.501 µM]
CCOc1cc(/C=C2/NC(=O)N(Cc3ccccc3F)C2=O)ccc1O,1%,8%,-7%,21%,-2%,-1%[59 µM]
CCN(Cc1ccncc1)S(=O)(=O)c1ccc(C(C)=O)cc1,19µM*,13%,?,0%,-23%,?
Cc1cccc(C(=O)Oc2ccc(/C=N/O)cc2)c1,-6%,-5%,9%,51%,-1%,10µM*
O=C(O)c1ccc(N2CCc3ccccc32)c([N+](=O)[O-])c1,-4%,?,3%,-4%,-30%,?
CCOCc1cc(CN2CCN(c3cccc(Cl)c3)CC2)c(O)c2ncccc12,.,13µM*,-6%,23%,40µM*,-16%[59 µM]
Cc1nn(-c2ccccc2)c2c1C(c1ccncc1)C(C#N)=C(N)O2 (stereo unspecified),-11%,-8%,2%,8%,-20%,16µM*
COc1ccc(/C=C/C(=O)C2C(=O)C=C(C)OC2=O)cc1O (stereo unspecified),-12%,50µM*,?,-17%,-23%,-23%[59 µM]
CCOC(=O)[C@]12CCC=C1N(Cc1ccc3c(c1)OCO3)C(=O)[C@H](CC(=O)N1CCSCC1)C2,-3%,.,.,.,.,.
COc1ccc(N2CCN(CC(=O)c3ccc(Cl)cc3)CC2)cc1,-27%,?,130%,18%,?,22µM*
Cc1ccc(C(NC(=O)N2CCCC2)C(Cl)Cl)cc1F (stereo unspecified),-8%,-6%,?,34%,-12%,35µM*
O=C(/C=C/c1ccco1)NC(=S)Nc1cccc(C(=O)O)c1,?,32µM*,-27%,20µM*,20µM*,8.9µM*
COc1ccccc1-c1nnc2sc(COc3ccc(Cl)cc3Cl)nn12,-15%,?,-12%,-2%,?,-5%[59 µM]
Cc1ccc(C2=NOC3(CC(=O)N(c4ccccc4)C3=O)C2)cc1 (stereo unspecified),-15%,2%,-29%,22%,-19%,6%
COc1c(C)cc(Br)cc1C(=O)NC(=S)Nc1ccc(Cl)c(C(=O)O)c1,17µM*,-2%,-16%,18%,-20%,50µM*
CN(C)[C@@H]1C(=O)C(C(=O)NCN2CCCC2)=C(O)[C@@]2(O)C(=O)C3=C(O)c4c(O)cccc4[C@@](C)(O)C3CC12 (stereo partly specified),.,1.3µM*,.,.,.,3.2µM*
COc1ccccc1CNC(=O)c1cccc(-c2ccccc2OC)n1,.,.,2%,.,.,?
SMILES,PLK1 PBD block,BAZ2B block,VDR inh,HP1b chromo inh,JMJD2A Tudor,G9a inh
O=C(CSc1nc(-c2ccc(F)cc2)cc(C(F)(F)F)n1)NCc1ccco1,3µM*,0%,-28%,?,-34%[11.4 µM],-3%[59 µM]
COc1ccc(NC(=O)c2c(C(=O)Nc3ccccc3)sc3nc(C)cc(=O)n23)cc1,.,-4%,18%,29%,-4%,-8%[59 µM]
CCOCCn1ccc2c(OCC(=O)NCc3ccc(F)cc3)cccc2c1=O,.,0%,4%,16%,-1%,3%[59 µM]
COc1cc(/C=C2\SC(=O)N(CC(=O)Nc3cccc(C)c3)C2=O)cc([N+](=O)[O-])c1O,9.5µM*,40µM*,71µM*,28µM*,18µM*,14µM*
O=C(Nc1cc(Cl)ccc1F)c1ccc(-n2cncn2)c([N+](=O)[O-])c1,-8%,-6%,1%,8%,-27%,56µM*
Cc1ccc(-n2c(SCCC(C)C)nc3sc4c(c3c2=O)CC(C)(C)OC4)cc1,.,1%,-11%,23%,-15%,2%[59 µM]
COc1cc(NC(=O)CSc2ncc(S(=O)(=O)c3ccc(Br)cc3)c(=O)[nH]2)cc(OC)c1,.,?,-2%,3%,?,-26%[59 µM]
CCCCC[C@H]1CN(CCCC)C(=O)[C@@H]1CC(=O)NCc1ccc(OC)cc1,-3%,2%,-12%,48%,-4%,20%
COc1ccc(NC(=O)c2cc(C3CCCCN3S(=O)(=O)c3cccs3)on2)c(C)c1 (stereo unspecified),-8%,.,.,.,.,.
COc1ccc(N2C(=O)Cc3cc(OC)c(OC)cc3C2c2ccc(F)cc2)cc1 (stereo unspecified),.,-19%,8%,34%,-16%,-23%[59 µM]
O=C(NC1CCCC1)c1ccc(CSc2nc3ccncc3n2Cc2ccc(F)cc2)cc1,-3%,-4%,-1%,20%,-24%,45µM*!
CCCC1CCc2c(sc(N)c2C(N)=O)C1 (stereo unspecified),27µM*,?,?,?,?,32µM*
O=C(OCCOc1ccccc1)c1n[nH]c2ccccc12,6%,1%,0%,14%,11%,1%
CCc1cc2c(=O)c(-c3nc4ccccc4[nH]3)coc2c(CN2CCCCC2)c1O,-7%,79µM*,5%,62%,-22%,?
C=CCNC(=O)Nc1cc(Cl)ccc1OC,27µM*,8%,-10%,-12%,-8%,1%
COCCN1C[C@@H](CO)O[C@@H](n2cnc3c(NC(C)C)ncnc32)C1,3%,.,.,.,.,.
Cc1ccc(NC(=O)COC(=O)COc2ccc(Cl)cc2C)c([N+](=O)[O-])c1,0%,?,-13%,-25%,?,28µM*
CC(Sc1nc2ccccc2s1)C(=O)c1c(N)n(C)c(=O)n(C)c1=O (stereo unspecified),-2%,-16%,-17%,41%,-5%,?
CCOC(=O)C1CCCN(Cc2cn3c(-c4ccc(Br)cc4)nnc3s2)C1 (stereo unspecified),.,3%,7%,30%[57 µM],0%,-13%[59 µM]
